# From PubChem BioAssay
# Compounds with a hit are over-represented: about 12% of the library has one in this group of screens.
# L3MBTL1 inh: L3MBTL1 (human) inhibition. Q9Y468. AlphaScreen L3MBTL1–H3K9me1 peptide binding. Potency, µM (series often up to 57.1 µM), inactives show top-dose activity, negative = inhibition, usual class: inhibitors. 230,000 tested, 0.66% active. AID 485360; also: % is scaled to controls: 0 for no effect and ±100 for the full control effect; nearly all actives have a fitted effect of over 60% in size
# Target sequence (Q9Y468 whole entry, looked up): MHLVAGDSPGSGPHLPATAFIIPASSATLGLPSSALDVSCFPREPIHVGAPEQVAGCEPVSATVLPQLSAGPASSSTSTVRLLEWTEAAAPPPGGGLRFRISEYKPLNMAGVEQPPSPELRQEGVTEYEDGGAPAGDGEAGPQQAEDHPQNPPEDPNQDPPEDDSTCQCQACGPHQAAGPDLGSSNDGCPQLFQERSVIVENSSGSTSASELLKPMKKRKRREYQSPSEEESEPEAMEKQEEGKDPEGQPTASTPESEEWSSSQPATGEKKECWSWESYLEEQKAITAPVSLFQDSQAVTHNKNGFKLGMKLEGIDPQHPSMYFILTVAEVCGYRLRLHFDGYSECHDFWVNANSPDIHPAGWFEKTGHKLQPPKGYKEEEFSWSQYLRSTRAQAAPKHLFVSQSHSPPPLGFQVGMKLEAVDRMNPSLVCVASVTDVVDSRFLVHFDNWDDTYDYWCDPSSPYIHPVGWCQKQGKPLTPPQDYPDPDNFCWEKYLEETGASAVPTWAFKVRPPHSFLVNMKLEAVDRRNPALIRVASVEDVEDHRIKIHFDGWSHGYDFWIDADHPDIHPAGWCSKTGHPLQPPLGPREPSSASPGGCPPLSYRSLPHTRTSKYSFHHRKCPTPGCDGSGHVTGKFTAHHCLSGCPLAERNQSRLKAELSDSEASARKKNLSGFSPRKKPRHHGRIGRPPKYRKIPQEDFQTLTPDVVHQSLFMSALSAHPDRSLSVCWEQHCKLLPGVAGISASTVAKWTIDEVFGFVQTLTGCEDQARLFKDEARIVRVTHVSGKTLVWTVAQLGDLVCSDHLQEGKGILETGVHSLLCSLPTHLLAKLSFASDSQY
#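 Read-out is AlphaScreen signal from streptavidin donor and nickel chelate acceptor beads (10 ug/mL final each) bridging L3MBTL1 (50 nM) and biotinylated K9-monomethylated H3(1-15) peptide (75 nM), after 30 min compound exposure at room temperature.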
# BAZ2B inh: inhibitors of human BAZ2B bromodomain; Q9UIF8; AlphaScreen BAZ2B-H3K14Ac peptide displacement; Potency, µM (top dose mostly 114 µM), without a hit: at the top dose activity change, negative = inhibition, hits mostly inhibitors; 360,000 tested, 4.4% active; AID 504333; also: % is scaled to controls: 0 for no effect and ±100 for the full control effect; nearly all actives have a fitted effect of over 60% in size
#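 Complex of BAZ2B and biotin-H3K14Ac (50 nM apiece) forms over 30 min at RT, then faces library compounds up to 110 uM for another 30 min; AlphaScreen beads added, 20 min dark incubation, luminescence read.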
# HP1b binding inh: HP1-beta chromodomain-methylated histone interaction inhibition; AlphaScreen HP1-beta / biotin-H3K9me3 peptide binding; Potency, µM (titrated, usually from 114 µM), for inactives: top-dose activity change, negative = inhibition, actives largely listed as inhibitors; 390,000 tested, 0.56% active; also: nearly all actives have a fitted effect of over 70% in size
#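 Compound inhibition of the preformed complex between 50 nM HP1-beta and 50 nM biotinylated H3K9me3 peptide was read by AlphaScreen. Buffer was PBS pH 7.4 with 0.01% Tween-20. Incubations ran 30 min at room temperature, with 10 ug/mL donor/acceptor beads.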
# JMJD2A Tudor inh: inhibitors of human JMJD2A Tudor domain; O75164; AlphaScreen JMJD2A-Tudor / H3K4me3 peptide binding; Potency, µM (doses to about 114 µM), for inactives: top-dose activity change, negative = inhibition, usual class: inhibitors; 390,000 tested, 4.4% active; AID 504339; also: % is scaled to controls: 0 for no effect and ±100 for the full control effect; nearly all actives have a fitted effect of over 50% in size
# Sfp PPTase inh: inhibitors of Bacillus subtilis Sfp phosphopantetheinyl transferase; Biochemical Sfp PPTase activity, qHTS; Q9F4F7; Potency, µM, inactives show largest response in the series, negative = inhibition, actives largely listed as inhibitors; 310,000 tested, 3.5% active;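 also: the enzyme is Sfp with the accession as filed and its product quenches rhodamine fluorescence; 0% = enzyme reaction without inhibitor and -100% = no enzyme wells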
#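 Fluorescence-quenching assay with 15 nM Sfp, 5 uM rhodamine-CoA and 12.5 uM BHQ-2-labelled ybbR peptide in pH 7.6 Hepes/MgCl2 buffer. Enzyme was pre-incubated with compound for 15 min at room temperature. Rate was taken from the 30-min fluorescence change (525/598 nm).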
# G9a block: inhibitors of human histone lysine methyltransferase G9a; Q96KQ7; 350,000 tested, 8.8% active; Potency, µM (series often up to 102 µM), for inactives: at the top dose activity, negative = inhibition, most hits filed as inhibitors; AID 504332; G9a H3K9 monomethylation, AlphaScreen, 2 h; also: % is scaled to controls: 0 for no effect and ±100 for the full control effect; nearly all actives have a fitted effect of over 75% in size
#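 Enzyme 20 nM + cpd, 15 min RT; add b-H3K9 pep 500 nM / SAM 20 uM; 2 h RT; anti-H3K9me1 Ab 0.5 ug/mL + SA donor / anti-rabbit acceptor beads 20 ug/mL each, 10 min; AlphaScreen read.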
# The depositor's hits bear a star; ? = inconclusive; · = no result shown; [ ] = another dose, or the depositor's remark. Calls follow the shape of the dose curve; as a rule, active = well fitted curve in the direction sought with a large enough effect; inconclusive = small, poorly fitted or top-dose-only effect, or another doubt; inactive = no such curve, though single readings can be large; an effect the other way counts as inactive or inconclusive. Potency is read from the fitted curve at half-maximal effect.
SMILES,L3MBTL1 inh,BAZ2B inh,HP1b binding inh,JMJD2A Tudor inh,Sfp PPTase inh,G9a block
CCc1ccc(C(=O)c2cn(CC(=O)Nc3ccc(F)c(F)c3)c3cc(OC)c(OC)cc3c2=O)cc1,·,79.4µM*,12.2%,-22.8%,·,-6.6%[59 µM]
COC(=O)c1c(NC(=O)c2c(OC)cccc2OC)sc2c1CCCC2,·,7.8%,-25.7%,-7.8%,·,?
O=C(CN1CCN(c2ccc(F)cc2)CC1)c1cccs1,-2.4%,-23.9%,13.5%,-28.0%,-8.1%,15.8µM*
Cn1cc(C(c2ccccn2)c2cn(C)c3ccccc23)c2ccccc21,·,35.5µM*,?,22.4µM*,8.5%,11.3%[12.7 µM]
COc1ccccc1CN1CCNC(=O)C1CC(=O)N(C)Cc1nc(C)cs1 (centres undefined),·,-5.5%,44.4%,-8.2%,-6.0%,50.1µM*
Cc1ccc2nc(-c3ccc(NC(=O)COC(=O)c4ccc(=O)[nH]c4)cc3)sc2c1,1.9%,-0.7%,-17.1%,44.7µM*,-7.7%,-15.5%[59 µM]
Cc1cccc(C(=O)Nc2ccc3nc(SCC(=O)N4CCc5ccccc54)sc3c2)c1,·,6.1%,66.6%,-18.2%,·,5.3%[59 µM]
C=CCn1c(C)cc(/C([O-])=C(/C(=S)Nc2ccc(OC(F)F)cc2)[n+]2ccc(N(C)C)cc2)c1C,0.7%[11.4 µM],44.7µM*,?,?,-9.7%,39.8µM*
O=C1c2cccc(NCCNCCO)c2C(=O)c2cccc(NCCNCCO)c21,·,·,?,35.5µM*,·,·
O=C1CSC(c2cccc([N+](=O)[O-])c2)N1CCN1CCCCC1 (centres undefined),7.0%,-23.1%,18.0%,-20.0%,10.3%,9.1%
O=S(=O)(N1CCCCC1)N1CCN(CC(O)COc2ccc3cc(Br)ccc3c2)CC1 (centres undefined),·,5.1%,12.3%,-17.5%,1.9%,6.0%[12.7 µM]
Cc1csc(NC(=O)CN2C(=O)c3ccccc3S2(=O)=O)n1,·,-11.5%,18.7%,-14.1%,-4.1%,9.9%
CCOC(=O)c1ccc(NC(=S)NCCCn2ccnc2)cc1,-18.1%,56.2µM*,38.1%,-25.5%,3.9%,?
CC(=O)OCCNc1cc(Sc2nc3ccccc3[nH]2)c2nonc2c1[N+](=O)[O-],?,?,?,56.2µM*,1.58µM*,3.98µM*
O=C(Nc1ccccc1)Nc1cc(S(=O)(=O)N2CCOCC2)ccc1N1CCCC1,45.8%,1.2%,?,-29.1%,?,?
COc1ccc(CCNC(=O)Cn2nnc3ccccc3c2=O)cc1,2.7%,12.0%,19.8%,-9.6%,-1.9%,70.8µM*
CCOC(=O)N1CCC(N2C(=O)c3ccccc3C2Nc2ccc(S(=O)(=O)N3CCCCC3)cc2)CC1 (centres undefined),·,-5.9%,·,·,-11.7%,39.8µM*
O=[N+]([O-])/C=C/c1cn(Cc2ccccc2)c2ccccc12,10.5%,12.1%[57.1 µM],0.7%,-19.5%,?,?
CCC[C@@H]1NC(=O)[C@@H](NC(C)=O)CSSC[C@@H](C(N)=O)NC(=O)CNC(=O)[C@H](Cc2c[nH]c3ccccc23)NC(=O)[C@H](CCCN=C(N)N)NC(=O)[C@H](Cc2ccc3ccccc3c2)NC(=O)[C@H](Cc2cnc[nH]2)NC(=O)[C@H](CCCN=C(N)N)NC1=O,·,·,·,·,19.1%,·
Cc1c(C(=O)O)cccc1-c1ccc(/C=C2/NC(=O)N(c3ccccc3)C2=O)o1,-27.8%,-15.2%,28.4%,-4.8%,-10.3%,?
CCc1ccc(C(=O)c2cn(CC(=O)Nc3ccc(OC)cc3OC)c3ccc(CC)cc3c2=O)cc1,·,-14.0%,25.7%,-18.9%,·,?
CCN1CCN(c2c(S(=O)(=O)c3ccc(C)c(C)c3)cnc3cc(OC)c(OC)cc23)CC1,·,?,15.3%,-26.9%,·,-7.0%[59 µM]
COCC(C)NCC(=O)NC(C)CCc1ccccc1 (centres undefined),7.6%,56.2µM*,-32.1%,1µM*,-15.7%,8.91µM*
Cc1ccc(-c2cn(-c3ccccc3)c(=S)[nH]2)cc1C,·,31.6µM*,?,?,-24.2%,44.7µM*
O=C(Cn1c(=O)n(-c2ccc(Cl)cc2)c(=O)c2sc3ccccc3c21)NC1CCCCC1,·,-29.8%,17.3%,-16.6%,·,6.6%[59 µM]
SMILES,L3MBTL1 inh,BAZ2B inh,HP1b binding inh,JMJD2A Tudor inh,Sfp PPTase inh,G9a block
Cc1ccc2nc(NC(=O)CSCC(=O)OCC(=O)c3ccc(Br)cc3)sc2c1,-4.5%,-6.3%,40.4%,?,5.6%,44.7µM*
COc1ccc(C(=O)Nc2cc(C)on2)cc1[N+](=O)[O-],·,8.8%,20.2%,-3.5%,-6.4%,48.0%
COC(=O)c1ccc(NC(=S)NCCCn2ccnc2)cc1,-5.8%,79.4µM*,4.2%,-23.2%,12.6%,-9.6%
Cc1c(N2C(=O)/C(=C\C3CC=CCC3)SC2=S)c(=O)n(-c2ccccc2)n1C (centres undefined),·,-30.8%,-24.0%,-20.3%,50.1µM*,?
Cc1ccc(C(=O)Oc2ccc(C(=O)COC(=O)C3CC(=O)N(Cc4ccco4)C3)cc2)cc1 (centres undefined),?,50.1µM*,-18.0%,?,?,?
Cc1cc(N(CCO)CCO)nc(-n2nc(C)cc2C)n1,1.3%,-15.0%,52.3%,?,0.0%,39.8µM*
O=S(=O)(Nc1ccc(Cl)cc1)c1ccc(N2CCOCC2)c(NC(=S)NCCN2CCOCC2)c1,0.9%,?,?,79.4µM*,3.98µM*,4.47µM*
CCc1ccc(C(=O)O)cc1,3.9%,-4.1%,21.0%,-1.0%,24.8%,-3.0%
COc1ccc(/C=N/Nc2cc(=O)n(C)c(=O)n2C)cc1OC,-23.5%,-17.2%,24.9%,-12.1%,89.1µM*,-30.4%[59 µM]
Cc1ccc(CNC(=O)c2c3c(nc4ccccc24)C(=O)N(C2CCCCC2)C3)cc1,·,-8.8%,?,?,·,13.3%[59 µM]
CCc1c(C)sc(NC(=O)c2cccs2)c1C#N,7.4%,2.7%,-7.3%,-9.2%,?,12.6µM*
CSc1nc(NS(=O)(=O)c2cc(Br)ccc2Br)cc(=O)[nH]1,·,-4.8%,-16.0%,-20.7%,11.1%,56.2µM*
C=CCCN(C(C)C(=O)OC)S(=O)(=O)c1ccccc1Br (centres undefined),·,·,61.3%,2.1%,6.5%,·
Cc1ccc(NC(=O)CN2C(=O)CCc3cc(S(=O)(=O)N4CCCCC4)ccc32)cc1N(C)C,·,?,0.7%,?,·,4.3%[12.7 µM]
CSCC[C@H](NC(=O)[C@H](CC(C)C)N1CCC(NC(=O)[C@@H](NC(=O)[C@H](Cc2ccccc2)NC(=O)[C@H](CO)NC(=O)[C@H](CC(=O)O)NC(=O)[C@@H](N)CCCCN)C(C)C)C1=O)C(N)=O (some centres undefined),·,·,·,·,-29.0%,·
O=C(CSc1nnc(-c2ccccc2O)o1)N1CCOCC1,·,79.4µM*,-19.7%,56.2µM*,-11.2%,-10.6%
Cc1nn(CC(=O)NC2CC2)c(=O)c2cc3cc(F)ccc3n12,·,1.9%,28.3%,-1.5%,·,1.3%[59 µM]
COc1ccc(Nc2nc(-c3cccs3)cs2)c(OC)c1,·,31.6µM*,50.1µM*,2.51µM*,?,11.2µM*
COc1ccccc1N(CC(=O)NCc1ccco1)S(=O)(=O)c1ccc(C)cc1,·,44.7µM*,44.7µM*,35.5µM*,56.2µM*,31.6µM*
CCC1c2ccc(C)n2CCN1C(=O)Nc1ccccc1C(=O)OC (centres undefined),-9.3%,-27.7%,7.8%,-32.1%,-4.9%,50.1µM*
